Measured values: PubChem BioAssay AID651625 (National Center for Advancing Translational Sciences (NCATS), 2012)
Values without a mark were called inactive.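 The calls were made as follows: active = inhibition of at least 60% at a 114 µM dose; inconclusive = inhibition from 30% up to under 60% at that dose; inactive = inhibition under 30% at 114 µM.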

The compounds below were run against Ubiquitin carboxyl-terminal hydrolase 5 (Homo sapiens) (UniProt P45974) (assay: Inhibitors of USP1/UAF1: SAR in USP5 diubiquitin SDS-PAGE gel assay). Conditions: USP5 K63 diubiquitin cleavage, 1 h; series mostly up to 114 µM; inhibition: at the top concentration.
Ubiquitin carboxyl-terminal hydrolase 5 (Homo sapiens), sequence (P45974 whole entry, looked up): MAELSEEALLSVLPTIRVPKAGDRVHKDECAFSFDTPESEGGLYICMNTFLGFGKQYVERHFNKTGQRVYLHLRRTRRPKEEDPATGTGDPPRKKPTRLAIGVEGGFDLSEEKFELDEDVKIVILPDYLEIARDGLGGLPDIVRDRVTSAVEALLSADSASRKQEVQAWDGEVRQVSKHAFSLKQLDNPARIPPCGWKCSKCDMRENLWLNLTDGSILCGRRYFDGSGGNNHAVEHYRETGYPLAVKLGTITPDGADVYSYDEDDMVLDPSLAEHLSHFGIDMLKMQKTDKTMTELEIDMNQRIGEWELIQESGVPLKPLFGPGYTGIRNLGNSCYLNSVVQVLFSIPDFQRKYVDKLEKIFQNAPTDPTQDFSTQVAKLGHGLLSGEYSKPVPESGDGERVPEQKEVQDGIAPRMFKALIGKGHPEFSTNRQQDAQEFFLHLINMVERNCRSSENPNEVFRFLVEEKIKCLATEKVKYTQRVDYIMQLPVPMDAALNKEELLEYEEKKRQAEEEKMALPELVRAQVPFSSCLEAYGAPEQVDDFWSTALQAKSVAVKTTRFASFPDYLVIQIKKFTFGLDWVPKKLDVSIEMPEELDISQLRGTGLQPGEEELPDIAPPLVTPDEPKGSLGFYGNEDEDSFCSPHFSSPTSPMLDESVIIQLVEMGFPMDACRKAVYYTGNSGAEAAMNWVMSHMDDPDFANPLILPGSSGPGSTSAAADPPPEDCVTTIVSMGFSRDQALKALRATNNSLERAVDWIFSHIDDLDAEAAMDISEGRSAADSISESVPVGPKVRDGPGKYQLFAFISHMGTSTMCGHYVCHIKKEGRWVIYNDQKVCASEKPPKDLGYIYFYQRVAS
Description: Deubiquitinating enzymes (DUBs) are a class of enzymes that can cleave isopeptide bond formed between the C-terminal carboxylate of ubiquitin and a lysine side-chain amino group on the target protein. Among them, ubiquitin specific proteases (USPs) constitute the largest DUB family. Human USPs are emerging as promising targets for pharmacological intervention because of their connection to a number of human diseases, including prostate, colon and breast cancer (1, 2), pediatric acute lymphoblastic leukemia (3), and familial cylindromatosis (4). The advantage of inhibiting USPs lies in the potential specificity of therapeutic intervention that can lead to better efficacy and reduce nonspecific side effects. In a collaboration between the University of Delaware and the NIH Chemical Genomics Center, a high-throughput screen assay was developed to screen for USP1/UAF1 inhibitors (5). This assay is a selectivity assay that tested for activity in a USP5 diubiquitin SDS-PAGE gel assay and inactivity is the desired outcome for this assay. […]
The inhibition assay contains 5 nM USP5, 2 microM K63 linked diubiquitin, and inhibitors at varied concentrations (0.08 microM - 114 microM). […] The intensity of the individual diubiquitin and monoubiquitin band was quantified using Quantity One 4.3.1 (Biorad, Hercules, CA). The percentage of the conversion was determined and used to calculate the reaction rate. […]

SMILES | inhibition [%]
Cc1cnc(-c2ccccc2C(C)C)nc1NCc1ccc(-n2ccnn2)cc1 | 2
